About 83,000 compounds went through this panel and 20% of them were active in at least one assay; those are over-represented in the sample as a whole.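 Method: cells in 96-well plates; compound added at one concentration; 48 h incubation; percent growth measured; values under 10 scored active.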 Values without a mark were called inactive. The source made the active and inactive calls.
tested on: NCI-H23 lung; test: NCI-60 one-dose screen, 48 h (100 = growth as untreated, 0 = no growth, -100 = all killed); details: 10 µM unless noted
Method: Growth inhibition of the NCI-H23 human Non-Small Cell Lung tumor cell line is measured as a screen for anti-cancer activity. Cells are grown in 96 well plates and exposed to the test compound for 48 hours. Compounds are tested at a single concentration, which is 10^-5 M for most compounds. The reported endpoint is percent growth (GI% or GIPRCNT), where numbers from 0 - 100% represent growth inhibition, and numbers from -100% - 0 represent cell death. For example, a value of 40 represents 60% growth inhibition. A value of 0 means no net growth occurred over the course of the experiment. A value of -40 indicates 40% of cells at the beginning of the experiment died by the end of the experiment. A value of -100 means all cells are dead at the end of the experiment.
NCI-60 Human Tumor Cell Lines Screen was performed using the standard one-dose NCI protocol, which is described in more detail at https://dtp.cancer.gov/discovery_development/nci-60/default.htm.
Compounds with GIPRCNT values below 10 were considered active. Activity score was based on GIPRCNT using the following formula: […]
Score is 0 for GIPRCNT values of 100 or above, 50 for GIPRCNT values of 0, and 100 for GIPRCNT values of -100.

| Structure (SMILES) | growth |
| --- | --- |
| CN1CCCC1c1cccnc1 (stereo not given) | 2.54% (active) |
| O=C(O)c1ccc(NC(=O)c2cccc(Nc3ccnc(C(F)(F)F)c3)c2)cc1 | 102% |
| Cc1nn(-c2ccc(Cl)cc2)c2nc3c(nc12)C(=O)C(=O)c1ccccc1-3 | 75.5% |
| Nc1ccc2c3c(cccc13)-c1ccccc1-2 | 97.7% |
| Oc1ccccc1C=Nc1ccccc1N=Cc1ccccc1O.[Cu+2] | 33.1% |
| CC/C(=C\c1ccc(N(C)C)cc1)c1nc2ccccc2c(=O)[nH]1 | 121% |
| c1coc([C@@H]2C[C@@H]3Cc4ccc5ccccc5c4N2O3)c1 | 94.3% |
| COc1cc2c(c(OC)c1OC)CCc1cnoc1-2 | 104% |
| N=c1ccn2c(n1)O[C@@H]1[C@@H](O)[C@H](CO)O[C@@H]12 | 33.3% |
| OCCOc1c(Cl)cc(Cl)cc1Cl | 101% |
| Cc1cc(N2CCOCC2)nc(N2CCOCC2)n1 | 94.6% |
| Cc1ccc(NC(=O)COC(=O)c2ccc(S(=O)(=O)N3CCCCCC3)cc2)cc1 | 107% |
| OC(c1cc(C(F)(F)F)nc2c(C(F)(F)F)cccc12)C1CCCCN1 (stereo not given) | 78.4% |
| COc1ccc(C2CC(c3ccc(OC)c(OC)c3)=NN2C(=O)c2cc(OC)c(OC)c(OC)c2)c(OC)c1 (stereo not given) | 92.6% |
| Cn1cc(-c2csc(-c3cn(C)c4ncccc34)n2)c2cc(F)cnc21 | 70.5% |
| O=C(C(=O)N1CCCCC1)c1ccc(OC2OC(CO)C(O)C(O)C2O)cc1 (stereo not given) | 101% |
| N#CCNc1ccccc1N | 86.6% |
| Nc1ccc2c(c1)/C(=N/O)c1cc([N+](=O)[O-])ccc1-2 | 71.5% |
| Cn1cc(-c2csc(-c3c[nH]c4ncccc34)n2)c2cc(Br)cnc21 | 31.6% |
| C/C(=N/N=C(N)N)c1ccc(N)cc1 | 100% |

| Structure (SMILES) | growth |
| --- | --- |
| CN1C(=O)C(=Cc2cn(Cc3ccccc3)c3ccc(Br)cc23)C(=O)N(C)C1=O | 105% |
| CCOc1cc(-c2ccc[nH]2)[nH]c1/C=C1\N=C(C)C(C(=O)OC)=C1C | -59.4% (active) |
| Cc1ccc(C(C)C)cc1NC(=O)Nc1ccc([N+](=O)[O-])cc1 | -32.8% (active) |
| NC(=O)c1ncn([C@@H]2O[C@H](CO)[C@@H](O)[C@H]2O)n1 | 99.1% |
| CCC(=O)Nc1ccccc1C#C/C=C\C#Cc1ccccc1C(F)(F)F | 57.3% |
| CC(=O)c1cc(C(=O)c2ccc3c(c2)Sc2ccccc2N3)c2c(C)cc(C)cn12 | 26.7% |
| CCCCCCCCCCC[C@@H](C[C@H]1OC(=O)[C@H]1CCCCCC)OC(=O)[C@@H](CC(C)C)NC=O | 70.1% |
| Cc1c(C(N)=O)sc2ncn(CC(=O)Nc3ccc(Cl)cc3)c(=O)c12 | 110% |
| COc1ccc(C2=NNC(c3cc(Cc4ccc(O)c(C5CC(c6ccc(OC)cc6)=NN5)c4)ccc3O)C2)cc1 (stereo not given) | 35.9% |
| O=C1/C(=C/c2ccc3cccc(Cl)c3n2)SC(=S)N1CCc1ccc(O)cc1 | 94.1% |
| Cn1c(N)c(N=O)c(=O)[nH]c1=O | 104% |
| COc1ccc(/C=N/NC(=O)c2ccc(S(C)(=O)=O)cc2)cc1OC | 102% |
| CCOc1nc(-c2ccccc2)cc2c(O)c(-c3nnco3)[nH]c(=O)c12 | 63.1% |
| COc1ccc2[nH]cc(/C=C3/C(=O)Nc4ccc(Cl)cc43)c2c1 | 37.8% |
| CCCCCCC(C)(O)c1ccccc1 (stereo not given) | 102% |
| O=C1N(C2CCCCC2)C(=O)N1C1CCCCC1 | 45.1% |
| Oc1ccccc1/C=N\Nc1ccccc1 | 87.5% |
| O=C(Nc1ccc(OCc2nnc(-c3ccccc3)o2)c(F)c1)Nc1ccc(Cl)c(C(F)(F)F)c1 | 8.65% (active) |
| CC1CC(C)/C(=N/NC(N)=O)C(C(O)CC2CCC(=O)NC2=O)C1 (stereo not given) | 36.1% |
| CCN(CC)CCCNCCCNc1cc(OC)cc2cccnc12 | 94.2% |

— PubChem BioAssay (NCI)
